From PubChem BioAssay
Activity calls are given as the source filed them.

Experiments:
Albumin (Bos taurus) = Albumin (Bos taurus) (UniProt P02769); assay: compounds binding labelled BSA control protein – biochemical, small-molecule microarray, Alexa647 label, 635/667 nm fluorescence, artefact control for SMM control protein annotation, profiling panel (AID 1118); details: BSA-A647 binding, fluorescence 635 nm, higher = more signal;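 further: score merges 667 nm emission intensity and signal-to-noise per printed compound spot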
[1] = probe aXIP binding to arrayed compounds – biochemical, NeuroSMM set, 635/667 nm fluorescence, primary screen (AID 1119); details: small-molecule microarray, higher = more signal, called active from +8 up or from −8 down;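 further: probe is the protein aXip251-270 applied at 1 µg/mL to compound-printed slides; binding of probe to printed compounds measured as 667 nm fluorescence plus signal to noise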
[2] = probe aNOTCH3 binding on compound microarray – biochemical, small-molecule microarray, 635/667 nm fluorescence, primary screen (AID 1120); details: higher = more signal;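 further: probe is a biotin-tagged antibody raised against NOTCH3 rather than NOTCH3 protein; score merges spot fluorescence near 667 nm with spot signal to noise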
[3] = probe aNOTCH2 binding on compound microarray – biochemical, small-molecule microarray, 635/667 nm fluorescence, primary screen (AID 1121); details: higher = more signal;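 further: score merges feature fluorescence read at 667 nm with its signal to noise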
[4] = target: Carbonic anhydrase 2 (Homo sapiens) (UniProt P00918); assay: compounds binding carbonic anhydrase 2 – biochemical, small-molecule microarray, Alexa647-labelled CAII, profiling panel (AID 1122); details: CAII-A647 binding fluorescence, higher = more signal
[5] = COS7 lysate on small-molecule microarray, probe aHis, 635 nm (AID 1123); details: COS7 cell lysate, fluorescence, higher = more signal;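 further: z-score combines 667nm fluorescence intensity with signal-to-noise per printed compound spot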
[6] = probe aLAP1 signal on lysate-treated microarray – cell lysate, small-molecule microarray, COS7 lysate, primary screen (AID 1124); details: probe aLAP1, fluorescence, higher = more signal;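 further: lysate comes from COS7 cells expressing LAP1 and is applied at 0.3 µg/mL; score merges spot fluorescence near 667 nm with signal-to-noise over triplicate slides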
Sam68 (KHDRBS1) = assay: compounds binding KHDRBS1 protein – biochemical, small-molecule microarray, 635 nm fluorescence, primary screen (AID 1125); details: higher = more signal;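 further: score merges 667 nm channel intensity with signal to noise over triplicate slides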
[7] = tested on: Chordin-like protein 2 (CHRDL2); assay: compounds binding chordin-like 2 – biochemical, small-molecule microarray, 635 nm fluorescence, primary screen (AID 1126); details: fluorescence 635 nm, higher = more signal;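 further: printed compound slides probed with Chrdl2 protein at 4 µg/mL for 1 h at 4 C; score merges 667 nm emission intensity with signal to noise over three replicate slides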
[8] = target: Concanavalin-A (Canavalia ensiformis) (UniProt P02866); assay: compounds binding concanavalin A lectin – biochemical, small-molecule microarray, Alexa647 label, 635 nm, artefact control for SMM control protein annotation, primary screen (AID 1127); details: ConA-A647 binding fluorescence, higher = more signal;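 further: z combines 667 nm emission intensity with signal-to-noise across three replicate slides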
[9] = compounds binding Alexa647 anti-His antibody – biochemical, small-molecule microarray, 635 nm fluorescence, artefact control for SMM control protein annotation, primary screen (AID 1128); details: higher = more signal;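 further: score merges feature fluorescence with signal-to-noise for each printed compound spot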
[10] = tested on: Human papillomavirus type 1a E7 protein (residues 1-88); assay: HPV1a E7 small-molecule binders, primary screen, biochemical, small-molecule microarray, residues 1-88, 635 nm (AID 1129); details: small-molecule microarray binding, fluorescence 635 nm; higher = more signal
[11] = target: Focal adhesion kinase 1 (Homo sapiens) (UniProt Q05397); assay: PTK2 protein binding on printed compound slides – biochemical, small-molecule microarray, 635/667 nm fluorescence, BSA, DTT, primary screen (AID 1130); details: 635 nm fluorescence, higher = more signal;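 further: composite of spot emission at 667 nm and signal to noise over triplicate slides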
[12] = tested on: Fibrinogen (Alexa647-labelled); assay: Alexa647-fibrinogen binding to printed small molecules – biochemical, small-molecule microarray, 635/667 nm fluorescence, artefact control for SMM control-protein annotation, profiling panel (AID 1131); details: fibrinogen-A647 binding fluorescence, higher = more signal;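 further: z-score merges 667 nm fluorescence with per-spot signal-to-noise over triplicate slides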
[13] = target: Follistatin (Homo sapiens) (UniProt P19883); assay: FST protein binding to printed compounds – biochemical, small-molecule microarray, 635/667 nm fluorescence, primary screen (AID 1132); details: 635 nm fluorescence, higher = more signal
[14] = target: Fibroblast growth factor 2 (Homo sapiens) (UniProt P09038); assay: basic fibroblast growth factor binding to printed compounds – biochemical, small-molecule microarray, 635/667 nm fluorescence, primary screen (AID 1133); details: FGF2, fluorescence 635/667, higher = more signal
[15] = JC-1 mitochondrial potential readout, lung cancer cells – cell-based, A549, JC-1 fluorescence, basal, 24 h, 100 nL, profiling panel (AID 1138); details: higher = more signal;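 further: A549 lung adenocarcinoma cells under basal conditions with no added stimulus; test concentration not given here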
Lefty1 = Lefty1 protein binding to printed compounds – biochemical, small-molecule microarray, 635/667 nm fluorescence, primary screen (AID 1139); details: fluorescence 635/667, higher = more signal
[16] = tested on: wheat germ agglutinin (Triticum aestivum), Alexa647-labelled; assay: Alexa647-WGA lectin binding to printed small molecules – biochemical, small-molecule microarray, 635/667 nm fluorescence, artefact control for SMM control-protein annotation, profiling panel (AID 1140); details: WGA-A647 binding, 635 nm fluorescence, higher = more signal;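 further: score merges 667 nm feature emission with signal to noise over triplicate slides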
[17] = target: Luciferin 4-monooxygenase (Photinus pyralis) (UniProt P08659); assay: inhibition of purified Photinus pyralis luciferase – biochemical, luminescence, purified enzyme, 2006 set, primary screen (AID 1141); details: purified firefly luciferase, SteadyGlo luminescence, 30 min; higher = more signal, called active from +8 up or from −8 down;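 further: cell-free assay with purified firefly luciferase at 100 ng per well in PBS; test concentration not given here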
Sequence of Luciferin 4-monooxygenase (Photinus pyralis) (P08659 whole entry, looked up): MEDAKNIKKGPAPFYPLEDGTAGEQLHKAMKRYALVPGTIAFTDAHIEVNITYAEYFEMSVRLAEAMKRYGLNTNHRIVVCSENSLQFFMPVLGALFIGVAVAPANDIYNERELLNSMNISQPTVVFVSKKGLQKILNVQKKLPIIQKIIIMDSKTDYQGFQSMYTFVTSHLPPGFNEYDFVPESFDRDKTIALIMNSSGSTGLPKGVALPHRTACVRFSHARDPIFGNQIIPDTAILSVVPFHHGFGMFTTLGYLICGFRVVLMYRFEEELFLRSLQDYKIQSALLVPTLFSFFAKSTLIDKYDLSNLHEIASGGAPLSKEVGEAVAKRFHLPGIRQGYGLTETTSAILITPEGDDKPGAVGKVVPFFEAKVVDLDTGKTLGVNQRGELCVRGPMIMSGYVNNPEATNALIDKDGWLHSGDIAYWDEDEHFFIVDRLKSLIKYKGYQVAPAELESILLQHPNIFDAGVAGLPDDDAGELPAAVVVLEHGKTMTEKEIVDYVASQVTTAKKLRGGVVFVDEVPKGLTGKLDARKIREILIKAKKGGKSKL

Sequence of Focal adhesion kinase 1 (Homo sapiens) (Q05397 whole entry, looked up): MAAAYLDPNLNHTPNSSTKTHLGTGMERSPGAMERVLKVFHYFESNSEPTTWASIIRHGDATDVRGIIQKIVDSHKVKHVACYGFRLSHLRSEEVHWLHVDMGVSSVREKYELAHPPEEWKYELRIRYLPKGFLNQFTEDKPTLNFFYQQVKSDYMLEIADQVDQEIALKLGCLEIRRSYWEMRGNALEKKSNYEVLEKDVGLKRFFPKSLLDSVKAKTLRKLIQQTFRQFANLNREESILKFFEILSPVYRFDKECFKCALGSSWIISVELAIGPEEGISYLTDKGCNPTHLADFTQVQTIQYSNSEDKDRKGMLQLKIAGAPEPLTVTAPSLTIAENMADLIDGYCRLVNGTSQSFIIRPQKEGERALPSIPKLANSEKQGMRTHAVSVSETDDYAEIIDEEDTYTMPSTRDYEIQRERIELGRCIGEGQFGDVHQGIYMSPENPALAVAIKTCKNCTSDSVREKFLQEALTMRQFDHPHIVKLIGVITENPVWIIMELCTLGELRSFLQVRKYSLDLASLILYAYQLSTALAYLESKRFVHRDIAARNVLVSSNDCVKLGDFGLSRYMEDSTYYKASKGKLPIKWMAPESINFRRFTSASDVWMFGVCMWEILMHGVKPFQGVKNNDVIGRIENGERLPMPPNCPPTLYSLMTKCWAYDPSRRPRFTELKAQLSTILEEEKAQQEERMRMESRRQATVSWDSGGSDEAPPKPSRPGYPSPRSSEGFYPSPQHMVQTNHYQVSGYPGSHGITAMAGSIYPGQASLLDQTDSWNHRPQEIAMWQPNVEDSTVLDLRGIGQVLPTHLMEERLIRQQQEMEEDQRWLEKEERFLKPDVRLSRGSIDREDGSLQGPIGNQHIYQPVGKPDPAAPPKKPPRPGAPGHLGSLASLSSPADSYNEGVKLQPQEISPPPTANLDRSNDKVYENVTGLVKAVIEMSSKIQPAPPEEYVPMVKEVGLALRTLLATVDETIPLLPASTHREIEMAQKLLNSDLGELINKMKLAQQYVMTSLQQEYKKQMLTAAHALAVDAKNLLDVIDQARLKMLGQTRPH
Sequence of Fibroblast growth factor 2 (Homo sapiens) (P09038 whole entry, looked up): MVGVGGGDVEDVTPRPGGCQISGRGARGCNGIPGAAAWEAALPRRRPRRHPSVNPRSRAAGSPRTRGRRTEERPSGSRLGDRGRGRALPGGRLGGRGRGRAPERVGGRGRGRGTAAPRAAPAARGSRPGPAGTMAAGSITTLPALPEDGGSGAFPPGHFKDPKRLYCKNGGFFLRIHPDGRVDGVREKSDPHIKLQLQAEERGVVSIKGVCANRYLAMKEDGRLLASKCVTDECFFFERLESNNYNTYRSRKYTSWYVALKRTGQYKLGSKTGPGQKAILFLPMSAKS
Sequence of Follistatin (Homo sapiens) (P19883 whole entry, looked up): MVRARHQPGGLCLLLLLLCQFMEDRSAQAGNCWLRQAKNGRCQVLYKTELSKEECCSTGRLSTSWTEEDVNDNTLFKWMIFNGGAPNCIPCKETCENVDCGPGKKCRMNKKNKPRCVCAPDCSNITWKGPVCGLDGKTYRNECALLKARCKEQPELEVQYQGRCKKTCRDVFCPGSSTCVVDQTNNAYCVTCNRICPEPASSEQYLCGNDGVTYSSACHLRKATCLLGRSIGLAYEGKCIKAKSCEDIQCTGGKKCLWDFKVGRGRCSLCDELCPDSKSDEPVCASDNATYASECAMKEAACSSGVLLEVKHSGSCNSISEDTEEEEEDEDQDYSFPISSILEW
Sequence of Concanavalin-A (Canavalia ensiformis) (P02866 whole entry, looked up): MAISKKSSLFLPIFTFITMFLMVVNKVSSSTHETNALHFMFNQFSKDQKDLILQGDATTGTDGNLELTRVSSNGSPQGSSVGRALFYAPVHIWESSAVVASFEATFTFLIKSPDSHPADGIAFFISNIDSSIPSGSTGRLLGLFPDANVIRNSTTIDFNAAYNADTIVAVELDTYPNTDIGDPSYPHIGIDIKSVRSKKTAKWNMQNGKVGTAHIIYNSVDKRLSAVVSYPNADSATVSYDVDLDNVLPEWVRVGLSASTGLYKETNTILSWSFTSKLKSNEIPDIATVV
Sequence of Albumin (Bos taurus) (P02769 whole entry, looked up): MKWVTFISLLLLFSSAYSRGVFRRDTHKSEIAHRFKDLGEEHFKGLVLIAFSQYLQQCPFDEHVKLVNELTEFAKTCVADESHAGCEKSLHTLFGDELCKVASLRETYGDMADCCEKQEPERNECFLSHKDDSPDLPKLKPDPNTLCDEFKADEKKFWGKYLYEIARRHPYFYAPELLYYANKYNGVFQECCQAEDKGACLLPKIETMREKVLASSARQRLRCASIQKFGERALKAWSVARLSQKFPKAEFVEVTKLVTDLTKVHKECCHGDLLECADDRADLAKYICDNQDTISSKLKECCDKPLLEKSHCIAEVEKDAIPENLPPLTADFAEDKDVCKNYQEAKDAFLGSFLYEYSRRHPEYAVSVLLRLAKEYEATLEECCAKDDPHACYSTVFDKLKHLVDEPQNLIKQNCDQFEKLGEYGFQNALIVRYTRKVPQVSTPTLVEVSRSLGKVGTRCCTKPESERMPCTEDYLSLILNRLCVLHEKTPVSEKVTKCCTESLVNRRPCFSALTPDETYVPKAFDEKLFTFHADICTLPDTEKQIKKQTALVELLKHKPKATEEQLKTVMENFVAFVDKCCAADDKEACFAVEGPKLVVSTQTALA

## C#CCCCON=C1C[C@@H](O)[C@@H](O)[C@@H]2[C@@H]3C(=O)N(c4ccc(F)cc4F)C(=O)[C@@H]3CC[C@H]12
Albumin (Bos taurus)
  composite z-score: 0.314
[1]
  composite Z-score: -0.488 (inactive)
[2]
  composite z-score: -0.122
[3]
  composite z-score: -0.151
[4]
  composite z-score: 0.65
[5]
  composite z-score: 0.887
[6]
  composite z-score: 0.145
Sam68 (KHDRBS1)
  composite z-score: 1.15
[7]
  composite z-score: 0.392
[8]
  composite z-score: 0.772
[9]
  composite z-score: 0.968
[10]
  composite z-score: 1.02
[11]
  composite z-score: 0.208
[12]
  composite z-score: 0.894
[13]
  composite z-score: 0.424
[14]
  composite z-score: 0.322
[15]
  z-score: 0.0852
Lefty1
  composite z-score: 0.662
[16]
  composite z-score: 0.0156
[17]
  z-score: 0.573 (inactive)

## CC(C)CON=C1C[C@@H](O)[C@@H](O)[C@@H]2[C@@H]3C(=O)N(C(C)(C)C)C(=O)[C@@H]3CC[C@H]12
Albumin (Bos taurus)
  composite z-score: -0.135
[1]
  composite Z-score: 0.3 (inactive)
[2]
  composite z-score: 0.0039
[3]
  composite z-score: -0.124
[4]
  composite z-score: 0.11
[5]
  composite z-score: 1.36
[6]
  composite z-score: 0.057
Sam68 (KHDRBS1)
  composite z-score: 1.01
[7]
  composite z-score: 0.297
[8]
  composite z-score: -1.23
[9]
  composite z-score: 1.15
[10]
  composite z-score: -0.264
[11]
  composite z-score: -0.0405
[12]
  composite z-score: 0.0972
[13]
  composite z-score: -0.924
[14]
  composite z-score: -0.546
[15]
  z-score: -0.125
Lefty1
  composite z-score: -0.52
[16]
  composite z-score: -0.0283
[17]
  z-score: 0.473 (inactive)

## CC(C)(C)N1C(=O)[C@H]2[C@H]3[C@H](O)[C@H](O)CC(=NOCc4ccccc4)[C@H]3CC[C@H]2C1=O
Albumin (Bos taurus)
  composite z-score: 0.0116
[1]
  composite Z-score: -0.491 (inactive)
[2]
  composite z-score: 0.0961
[3]
  composite z-score: -0.057
[4]
  composite z-score: -0.0598
[5]
  composite z-score: 0.376
[6]
  composite z-score: 0.699
Sam68 (KHDRBS1)
  composite z-score: -0.217
[7]
  composite z-score: 0.737
[8]
  composite z-score: -0.344
[9]
  composite z-score: 0.102
[10]
  composite z-score: 0.0128
[11]
  composite z-score: -0.103
[12]
  composite z-score: 0.451
[13]
  composite z-score: -0.829
[14]
  composite z-score: -0.34
[15]
  z-score: -0.316
Lefty1
  composite z-score: -0.484
[16]
  composite z-score: 0.877
[17]
  z-score: 0.109 (inactive)

## CC(C)=CCCC(C)=CCON=C1C[C@@H](O)[C@@H](O)[C@@H]2[C@@H]3C(=O)N(Cc4ccccc4)C(=O)[C@@H]3CC[C@H]12
Albumin (Bos taurus)
  composite z-score: 0.188
[1]
  composite Z-score: 0.4 (inactive)
[2]
  composite z-score: 0.0493
[3]
  composite z-score: -0.175
[4]
  composite z-score: 0.754
[5]
  composite z-score: 1.26
[6]
  composite z-score: 0.146
Sam68 (KHDRBS1)
  composite z-score: 1.29
[7]
  composite z-score: 0.955
[8]
  composite z-score: 0.541
[9]
  composite z-score: 0.267
[10]
  composite z-score: 1.2
[11]
  composite z-score: 0.171
[12]
  composite z-score: 0.476
[13]
  composite z-score: 0.669
[14]
  composite z-score: 0.736
[15]
  z-score: -0.566
Lefty1
  composite z-score: 0.751
[16]
  composite z-score: 0.283
[17]
  z-score: 0.71 (inactive)

## Cc1cc2c(nc1C)CCCN2CC(O)CN1CCCc2nc(C)c(C)cc21
Albumin (Bos taurus)
  composite z-score: -0.293
[1]
  composite Z-score: 2.34 (inactive)
[2]
  composite z-score: 0.308
[3]
  composite z-score: 0.054
[4]
  composite z-score: 0.798
[5]
  composite z-score: 1.21
[6]
  composite z-score: 0.446
Sam68 (KHDRBS1)
  composite z-score: 0.651
[7]
  composite z-score: 0.633
[8]
  composite z-score: 0.879
[9]
  composite z-score: 1.92
[10]
  composite z-score: -0.0317
[11]
  composite z-score: 0.281
[12]
  composite z-score: -0.575
[13]
  composite z-score: 0.817
[14]
  composite z-score: 1.06
[15]
  z-score: -0.685
Lefty1
  composite z-score: 0.454
[16]
  composite z-score: 0.562
[17]
  z-score: 0.723 (inactive)

## COC(=O)CC=C[C@@H](C)[C@@H](C=NO[C@H](C)c1cn([C@H](CO)Cc2ccccc2)nn1)OC
Albumin (Bos taurus)
  composite z-score: 0.113
[1]
  composite Z-score: 0.215 (inactive)
[2]
  composite z-score: 0.118
[3]
  composite z-score: -0.118
[4]
  composite z-score: -0.16
[5]
  composite z-score: 0.188
[6]
  composite z-score: 0.456
Sam68 (KHDRBS1)
  composite z-score: 0.804
[7]
  composite z-score: 0.944
[8]
  composite z-score: 0.254
[9]
  composite z-score: 3.43
[10]
  composite z-score: 0.544
[11]
  composite z-score: -0.144
[12]
  composite z-score: 0.236
[13]
  composite z-score: 0.517
[14]
  composite z-score: 0.827
[15]
  z-score: -0.826
Lefty1
  composite z-score: 0.71
[16]
  composite z-score: 0.268
[17]
  z-score: -0.165 (inactive)
